NS1 function inh – qHTS Assay for Inhibitors of Influenza NS1 Protein Function; Potency, µM (titrated, usually from 46.1 µM), for inactives: at the top dose activity, positive = more growth; 270,000 tested, 0.4% active; calls by dose curve; further: actives are rising curves; nearly all actives have a fitted effect of over 50% in size
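Compounds were scored for reversing the slow growth caused by influenza A NS1 in S. cerevisiae, measured by optical density at 600 nm. Assay medium contained 2% galactose at pH 6.0; NS1-free yeast of the same strain were the positive control.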
Pf growth 96h – Primary qHTS for delayed death inhibitors of the malarial parasite plastid, 96 hour incubation | Potency, µM (series often up to 28.7 µM), for the others: top-dose activity change, negative = inhibition, hits mostly inhibitors | P. falciparum luciferase reporter growth, 96 h | 320,000 tested, 6.9% active | AID 504834, 2011; further: on the % scale 0 is the no-effect control and ±100 the full control effect
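96 h incubation, 37 C, 5% CO2, of luciferase-reporter P. falciparum-infected RBCs (2% hematocrit, 0.05% parasitemia final) with test compounds; endpoint luminescence.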
SARS PLpro yeast – qHTS of Yeast-based Assay for SARS-CoV PLP. S. cerevisiae expressing SARS-CoV PLpro, growth rescue. Potency, µM (series often up to 32.9 µM), for the others: top-dose activity, positive = growth rescue, actives largely listed as activators. 330,000 tested, 0.19% active; calls by dose curve; further: 0% is about no effect; nearly all actives have a fitted effect of over 55% in size
Pf growth 48h – Primary qHTS for delayed death inhibitors of the malarial parasite plastid, 48 hour incubation. 310,000 tested, 5.9% active. AID 504832, 2011. P. falciparum luciferase growth in erythrocytes, 48 h. Potency, µM (series often up to 28.7 µM), inactives show top-dose activity change, negative = inhibition, actives largely listed as inhibitors; further: on the % scale 0 is the no-effect control and ±100 the full control effect
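In quantitative HTS format, infected erythrocytes bearing luciferase-reporter parasites were treated for a single generation at 37 C. Luminescence after adding detection reagent served as the growth measure.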
* marks the source's active call; other numbers are inactive results; ? = inconclusive; . = not tested or not shown; [ ] = remark or other dose. Only some compounds are listed: those with a hit (about 10% of all), similar ones and a draw of the others. Unless noted, the call rests on the fitted dose curve; in most records, active means well fitted inhibition curve with a large enough effect; inconclusive means small, poorly fitted or top-dose-only effect, or another doubt; inactive means no such curve, though single readings can be large or run the other way. Potency means the concentration at half of the fitted maximal effect.

SMILES | NS1 function inh | Pf growth 96h | SARS PLpro yeast | Pf growth 48h
O=C(COC(=O)c1cc(Cl)ccc1O)NCC1CCCO1 (stereo unspecified) | . | -6.8% | -2.8% | 24.8%
C/C=C(/C)C(=O)O[C@@H]1c2c(ccc3ccc(=O)oc23)OC(C)(C)[C@@H]1OC(=O)/C(C)=C\C | 20.4% | 6.57µM* | -1.8% | 6.57µM*
CCOC(=O)C1CCN(S(=O)(=O)c2ccc(OC)c(Cl)c2)CC1 | -5.5% | ? | -0.5% | -0.7%
CC(C)(C)OC(=O)NCCCCCc1cn([C@@H](CO)C(=O)NCCCCCCCCCCC(=O)N2CCN(C(=O)OC(C)(C)C)CC2)nn1 | . | 2.94µM* | 2.3% | 1.17µM*
COc1ccc(C(CNC(=O)c2ccc(NS(=O)(=O)c3cccc([N+](=O)[O-])c3)cc2)N2CCOCC2)cc1 (stereo unspecified) | -39.3% | ? | 1.7% | ?
CC1CCCCN1S(=O)(=O)c1ccc(C(=O)Nc2nnc(-c3ccccc3Cl)o2)cc1 (stereo unspecified) | -22.0% | 3.9% | -4.0% | .
COCCn1c(=NC(=O)c2ccc(S(=O)(=O)N3CCCc4ccccc43)cc2)sc2cc(S(C)(=O)=O)ccc21 | -0.7% | 1.04µM* | -4.9% | 3.29µM*
Cc1ccc(O)c(C(=O)c2cc(C#N)c(=O)n(C(C)c3ccccc3)c2)c1 (stereo unspecified) | . | 5.86µM* | -0.4% | 3.29µM*
CCCn1nc(NC(=O)c2cccs2)c2cc3ccc(C)cc3nc21 | -6.7% | ? | 0.8% | 2.94µM*
COc1ccc(C(=O)NCCCNC(=O)c2ccccn2)cc1 | 1.1% | -5.9% | -0.2% | -3.1%
CC(=O)Nc1sc2c(c1CN1CCN(c3ccc(F)cc3)CC1)CCCC2 | -10.1% | 9.28µM* | -4.8% | .
COC(=O)c1ccc(C)c(NC(=O)c2ccc(CN3CCc4ccccc4C3)cc2)c1 | 0.6% | 9.28µM* | -1.2% | -7.2%
CCCCn1c(O)c(C(C)=NCc2ccc(F)cc2)c(=O)[nH]c1=O | -2.3% | 6.57µM* | 6.1% | -13.5%
CC(C)OCCCn1c(=N)c(C(N)=S)cc2c(=O)n3ccccc3nc21 | 11.1% | 13.1µM* | 5.8% | .
Cc1nn(Cc2ccccc2)c(C)c1C(=O)N1CCN(S(=O)(=O)/C=C/c2ccccc2)CC1 | . | 4.15µM* | 0.2% | 11.7µM*
CCc1ccc(N2CC(C(=O)NCCC3=CCCCC3)CC2=O)cc1 (stereo unspecified) | -19.2% | 12.5% | 5.6% | 8.3%
O=C(NCC1CCCO1)c1cccc(S(=O)(=O)Nc2ccc(SC(F)F)cc2)c1 (stereo unspecified) | . | -13.3% | 0.6% | -17.7%
CCOC(=O)c1c(NC(=O)c2ccc(S(=O)(=O)N3CCOCC3)cc2)sc2c1CC(C)(C)NC2(C)C | 9.1% | 45.6% | -2.5% | 5.3%
Cc1ccc(C(=O)NC2CC3CCCC(C2)N3C(=S)NCc2ccco2)cc1 (stereo unspecified) | -2.8% | 32.6% | -2.4% | 10.4µM*
Cc1ccc(N2C(=O)NC(=O)/C(=C/C=C/c3ccco3)C2=O)cc1 | 4.2% | -0.3% | -13.7% | 6.9%
CC(=O)c1ccc(NC(=O)C(C)Sc2nnc3ccccn23)cc1 (stereo unspecified) | . | 9.28µM* | -7.1% | ?
COc1ccc(C(=O)NCCc2nnc3ccc(SCC(=O)NCCc4ccc(OC)c(OC)c4)nn23)cc1 | 1.1% | 2.5% | -5.0% | -11.7%
COc1ccc(C(=O)CC(=O)C(=O)Nc2ccc(Cl)cc2)cc1 | 1.6% | 25.5% | 1.3% | .
CN(C)c1ccc(N2C(=NC(=O)CCC3CCCC3)SC3CS(=O)(=O)CC32)cc1 (stereo unspecified) | -5.5% | -22.3% | -11.3% | ?
COc1ccc(CN(C)CC(=O)Nc2cc3oc4ccccc4c3cc2OC)c(OC)c1 | -16.5% | 9.28µM* | -25.3% | ?
SMILES | NS1 function inh | Pf growth 96h | SARS PLpro yeast | Pf growth 48h
CCOc1ccc(Br)cc1CN(CC)CC | -1.7% | 14.0% | 0.1% | 91.8%
C#CCOCCOCCOCCNc1nc(N2CCN(C(=O)[C@H]([C@@H](C)CC)n3cc(CCCN=C(N)N)nn3)CC2)nc(N2CCN(C(=O)[C@H]([C@@H](C)CC)n3cc(CCCN=C(N)N)nn3)CC2)n1 | -11.7% | 0.928µM* | 3.6% | ?
COc1ccccc1CNC(=O)[C@H](Cc1c[nH]c2ccccc12)NC(=O)[C@@H]1Cc2ccccc2CN1 | 24.3% | 10.4µM* | -3.5% | ?
O=C1N(c2ccccc2)c2ccccc2C1(O)C(F)(F)F (stereo unspecified) | 3.1% | 20.4% | -1.2% | 17.8%
CC1=CC(C)(C)N2C(=O)C3(SCC(=O)N3c3ccc(F)cc3)c3cc(C)cc1c32 (stereo unspecified) | -11.0% | 4.15µM* | -42.4% | .
O=c1[nH]c(COc2ccc(Cl)cc2Br)nc2ccccc12 | -2.9% | -55.9% | -14.8% | -0.3%
Cc1ccc(C)c(SCC(=O)Nc2cccnc2Cl)c1 | . | ? | 0.3% | 10.4µM*
O=C(c1ccco1)N1CCN(C(=O)c2cc3sccc3n2Cc2ccccc2)CC1 | -1.2% | -13.8% | 10.1% | 11.7µM*
O=c1cc(-c2ccccc2)[nH]c2ccccc12 | -67.3% | 2.4% | -11.6% | 1.47µM*
COc1ccc(CCC(=O)Nc2ccc(Cl)c(S(=O)(=O)N3CCCC3)c2)cc1 | 3.4% | ? | 1.6% | 9.28µM*
COc1ccc(-n2c(Cc3ccccc3)nnc2SCC(=O)N2CCCc3ccccc32)cc1 | -13.6% | ? | -0.4% | 11.7µM*
Cc1ccc(C(=O)OCC(=O)Nc2ccccc2C(F)(F)F)cc1S(=O)(=O)N1CCCCC1 | . | 9.5% | -2.0% | ?
CCCOC(=O)C1=C(C)NC2=C(C(=O)CC(C)(C)C2)C1c1ccc(N(C)C)cc1 (stereo unspecified) | -63.4% | -2.4% | -2.9% | ?
CC(C)(C)NC(=O)NC(=O)C[n+]1ccc(Cc2ccc([N+](=O)[O-])cc2)cc1 | 3.8% | ? | 1.3% | 9.28µM*
CC(=O)c1c(C)[nH]c(C(=O)OCC(=O)NCCc2ccc(F)cc2)c1C | -3.9% | ? | -0.9% | ?
CC(C)NC(=O)CN(Cc1ccc(F)cc1)C(=O)CCC(=O)Nc1nccs1 | -5.0% | 9.6% | 2.0% | ?
CC1(C)CC(=O)C(C=Nc2ccc3[nH]ncc3c2)=C(O)C1 | 16.8% | 10.4µM* | -4.6% | 4.6%
CN(Cc1ccc(Br)cc1)CC(O)COc1cccc(Br)c1 (stereo unspecified) | -28.7% | -9.2% | -6.8% | -17.6%
CCN1C(=O)CC(Sc2ccccc2N)C1=O (stereo unspecified) | -0.8% | 1.47µM* | 2.6% | 4.7%
Oc1ccccc1/C=N/n1cnnc1 | 5.3% | -23.2% | -1.1% | .
Cc1c(C(=O)N2CCCCC2)c(S(=O)(=O)NCCc2ccc(S(N)(=O)=O)cc2)c(C)n1C | -11.2% | ? | -2.8% | 0.0%
O=C(NCc1ccco1)c1ccc(N2CCOCC2)c([N+](=O)[O-])c1 | 4.4% | ? | 0.4% | -0.6%
CCNCc1nc2cc(Cl)ccc2c(=O)[nH]1 | . | 35.3% | 0.4% | 2.6%
Cn1c(CCNC(=O)c2ccco2)nc2cc(NS(=O)(=O)c3ccc(Cl)cc3)ccc21 | -47.2% | 9.28µM* | 1.2% | ?
Cc1nn(-c2ccccc2)c2[nH]c(=O)c(CNc3ccc4c(c3)OCCO4)cc12 | -5.9% | -0.1%[5.75 µM] | 3.9% | 47.8%
S=C(S)NCCN1CCNCC1 | 3.1% | . | . | .
COc1ccc(C(=O)CCC(=O)N2CCN(c3ccc([N+](=O)[O-])cc3)CC2)cc1 | 1.9% | ? | -13.3% | 4.5%
O=C(CSc1nc2c(cnn2-c2cccc(Cl)c2)c(=O)[nH]1)NCCC1=CCCCC1 | . | 5.5% | 0.6% | -12.3%
COc1ccc(-c2nnc(SCC(=O)Nc3c(Cl)cc(Cl)cc3C(=O)O)o2)cc1 | . | . | -4.2% | .

Bioassay records: PubChem BioAssay, National Center for Advancing Translational Sciences (NCATS)
